# Measurements from PubChem BioAssay (Tox21).
# Values joined by “and” are separate entries in the source; they are usually repeats but may differ in a detail not shown here. Equal values may be shown once. Results filed as inconclusive are left out. Active and inactive are the calls of the source. Calls come from the whole dose curve; as a rule, active = well fitted activation curve with a large enough effect in the repeat runs; inconclusive = weak or mixed curves; inactive = flat fitted curve, though single readings scatter.
# Test: A CellTox Green Cytotoxicity Assay to monitor cytotoxicity in HEK293 cells - 40 hour (AID 1224871); note: nearly all actives have a fitted effect of over 45% in size
# Settings: CellTox Green fluorescence; series mostly up to 76.8 µM; cytotoxicity increase: at the top concentration
# Excerpt: National Center for Advancing Translational Sciences [NCATS]
# NIH Chemical Genomics Center [NCGC]
# U.S. Environmental Protection Agency [EPA]
# National Institutes of Environmental Health Sciences [NIEHS]
# National Toxicology Program [NTP]
# Cell-based models are critical for drug discovery. Determining the natural cytotoxic effects resulting from test compounds is an essential research activity. A CellTox Green Cytotoxicity Assay to monitor cytotoxicity in real time of continues cell culture during 40 hours of the compound treatment was used to screen Tox21 10K library compounds in Hek293 cells. CellTox Green Cytotoxicity Assay is a nonlytic, homogeneous, biofluorescent method to measure cytotoxicity in cell culture after experimental manipulation. The assay system uses a proprietary asymmetric cyanine dye that is excluded from viable cells but preferentially stains the dead cell's DNA. […] Viable cells produce no appreciable increases in fluorescence. Therefore, the fluorescence signal produced by the binding interaction with dead cell DNA is proportional to cytotoxicity.
# The mixture of Hek293 cell suspension and reagents were dispensed at 600cells/6 ul/well in 1536-well tissue culture treated black solid bottom plates using a Multidrop dispenser. After the assay plates were incubated at a 37 C/5% CO2 incubator for 5 hours, 23 nL of compounds dissolved in DMSO, positive and negative controls was transferred to the assay plate by a pintool work station. The plates were incubated at 37 C for 40 hours. The fluorescence intensity were measured at 0h, 8h, 16h, 24h, 32h and 40h time points using ViewLux plate reader during compound treatment.
# % is set by controls: 0 for no effect and ±100 for the full control effect; potency is the fitted concentration of half-maximal effect.
SMILES,cytotoxicity increase,Potency
C=Cc1ccccc1C=C,-7.04% [at 200 µM] (inactive),–
CN1CCCCC1CCN1c2ccccc2Sc2ccc(S(C)=O)cc21 (stereo not given),6.12% [at 35.3 µM] (inactive),–
Cc1ccc(O)c(N)c1,-2.9% (inactive),–
S=c1nccc[nH]1,-9.69% (inactive),–
COc1ccc2c(c1)c(CC(=O)OC/C=C(\C)CC/C=C(\C)CCC=C(C)C)c(C)n2C(=O)c1ccc(Cl)cc1,13.8% [at 35.3 µM] (inactive),–
CC(C)NC[C@@H](O)COc1ccc(CC(N)=O)cc1,-6.95% [at 35.3 µM] (inactive),–
CCCCCCCCCCOC(=O)c1ccccc1C(=O)OCCCCCCCC,-17.4% (inactive),–
Cc1cccc(C)c1NC(=O)c1ccc(N)cc1,1.95% [at 35.3 µM] (inactive),–
O=C1OC2(c3ccc(O)cc3Oc3cc(O)ccc32)c2ccc(N=C=S)cc21,–,12.5 µM (active)
CCCC[P+](C)(CCCC)CCCC,7.84% (inactive),–
O=C1CCCCCCCCCCCCCCCO1,–,24.5 µM (active)
CCCCCCCCCCCCCCCC[N+](C)(C)CC,–,43.8 µM (active) and 23.9 µM (active)
O=S(=O)(O)c1ccc(N=Nc2c(O)ccc3ccccc23)cc1,-28.5% (inactive),–
CC[N+](CC)(CC)CCOC(=O)C(C1CCCC1)C1CCCC1,23.6% [at 35.3 µM] (inactive),–
CN(C)Cc1ccccc1O,5.3% (inactive),–
c1ccc(C(O[C@@H]2CCCN(CCc3ccc4c(c3)OCO4)C2)c2ccccc2)cc1,0.389% (inactive),–
CCc1cccc(CC)c1NC(=O)CN(CC(=O)O)CC(=O)O,-26.9% [at 35.3 µM] (inactive),–
NC(=S)NC(N)=S,-11.9% (inactive),–
c1ccsc1,-1.65% (inactive),–
COC1=C(OC)C(=O)C(CCCCCCCCCCO)=C(C)C1=O,7.52% [at 35.3 µM] (inactive),–

SMILES,cytotoxicity increase,Potency
Cc1ccc(N/N=c2\c(=O)cc/c(=N\Nc3ccc(S(=O)(=O)O)cc3)c2=O)c(C)c1,-27.2% (inactive),–
COc1cc(C)ccc1O,-0.931% (inactive),–
CC1=Nc2ccccc2C1(C)C,1.04% (inactive),–
Nc1ccc(C(=O)O)c(O)c1,-14.7% [at 35.3 µM] (inactive),–
Oc1ccccc1O,–,inactive
CCN(CC)c1ccc2c(-c3ccc(S(=O)(=O)O)cc3S(=O)(=O)[O-])c3ccc(=[N+](CC)CC)cc-3oc2c1,-12.6% (inactive),–
Cc1cc(C)c(/C=C2\C(=O)Nc3ccccc32)[nH]1,–,9.52 µM (active)
Nc1nc2c(ncn2COCCO)c(=O)[nH]1,-3.77% [at 35.3 µM] (inactive),–
C#C[C@]1(OC(C)=O)CC[C@H]2[C@@H]3CCC4=C/C(=N/O)CC[C@@H]4[C@H]3CC[C@@]21CC,23.9% [at 35.3 µM] (inactive),–
O=C1C(c2[nH]c3ccc(S(=O)(=O)O)cc3c2O)=Nc2ccc(S(=O)(=O)O)cc21,-12.9% (inactive),–
COC(=O)Nc1nc2ccc(C(=O)c3ccccc3)cc2[nH]1,-8.88% [at 35.3 µM] (inactive),–
Cc1c2ccccc2c(C)c2c1ccc1ccccc12,–,43.6 µM (active)
CN(C)c1ccc(C(=C2C=CC(=[N+](C)C)C=C2)c2ccc(N(C)C)cc2)cc1,–,21.9 µM (active) and 21.3 µM (active)
CCC(C)n1ncn(-c2ccc(N3CCN(c4ccc(OC[C@H]5CO[C@](Cn6cncn6)(c6ccc(Cl)cc6Cl)O5)cc4)CC3)cc2)c1=O (stereo not given in full),-17.3% [at 35.3 µM] (inactive),–
COCCOc1cc2cc(C(=O)NC3CCN(C(C)C)CC3)n(CC(=O)Nc3ccc(Cl)cn3)c2cn1,-11.7% (inactive),–
O=S(=O)(O)c1ccc(Nc2nc(Nc3ccc(/C=C/c4ccc(Nc5nc(Nc6ccc(S(=O)(=O)O)cc6)nc(N(CCO)CCO)n5)cc4S(=O)(=O)O)c(S(=O)(=O)O)c3)nc(N(CCO)CCO)n2)cc1,-6.53% [at 35.3 µM] (inactive),–
Cc1cc(C(C)(C)C)cc(C)c1CC1=NCCN1,-14.4% [at 35.3 µM] (inactive),–
O=C(O)CCN(C1(C(=O)NO)CCCC1)S(=O)(=O)c1ccc(Oc2ccc(F)cc2)cc1,-6.05% (inactive),–
CC(N=C(NC#N)Nc1ccncc1)C(C)(C)C (stereo not given),-3.76% [at 35.3 µM] (inactive),–
Nc1ccc(NCCO)c([N+](=O)[O-])c1,-20.8% (inactive),–
